PubChem BioAssay (NCATS)
Results filed as inconclusive are left out. A call without a number means that no potency is given here. Values without a mark were called inactive. Activity calls are given as the source filed them. Calls follow the shape of the dose curve; as a rule, active = well fitted inhibition curve with a large enough effect; inconclusive = small, poorly fitted or top-dose-only effect; inactive = no such curve, though single readings can be large or run the other way. Where a SMILES comes first, the peptide text is derived from it. The star is where a group is joined. Cbz = O=C(OCc1ccccc1)*; CH2F = FC*

Columns and labels:
[1] = tested on: Zika virus NS2B-NS3 protease (unlinked complex); assay: Primary screen GU Rhodamine qHTS for Zika virus inhibitors: Unlinked NS2B-NS3 protease assay (AID 1347159); settings: Recombinant ZIKV NS2B-NS3 protease, Rhodamine110 substrate fluorescence; series mostly up to 107 µM; also: nearly all actives have a fitted effect of over 60% in size
Outline: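 Percent inhibition came from the 15-min rise in Rhodamine110 fluorescence (1.5 microM substrate, ~15% conversion), normalized to no-inhibitor and no-enzyme wells and Hill-fitted. Unlinked protease, 25 nM, pH 8.0 Tris buffer; compounds up to 114 microM, 15-min preincubation.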

[2] = tested on: Zika virus NS2B-NS3 protease (linked construct); assay: Primary screen NINDS Rhodamine qHTS for Zika virus inhibitors (AID 1347160); settings: purified NS2B-NS3 protease, Rhodamine110 substrate fluorescence; series mostly up to 33.1 µM; also: nearly all actives have a fitted effect of over 55% in size
Outline: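 Rhodamine110-peptide cleavage (1.5 µM substrate) by 25 nM linked NS2B-NS3 enzyme at pH 8.0 (Tris, Tween 20), after 15 min RT preincubation with compounds; 15-min fluorescence change normalized to controls and Hill-fitted.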

[3] = Confirmatory screen NINDS Rhodamine qHTS for Zika virus inhibitors (AID 1347161); settings: purified enzyme assay, Rhodamine110 substrate fluorescence, 15 min; series mostly up to 114 µM; also: nearly all actives have a fitted effect of over 60% in size
Outline: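 Purified NS2B-NS3 protease with the NS2B hydrophilic domain joined by a flexible linker (25 nM) in 10 mM Tris-HCl pH 8.0, 0.01% Tween 20, preincubated 15 min at RT with compound; Rhodamine110 peptide substrate 1.5 µM; fluorescence change over 15 min; 4-parameter Hill fit.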
Potency is read from the fitted curve at half-maximal effect.

SMILES: CC(C)C1NC(=O)C(CC2(O)c3ccccc3N3C(=O)C(Cc4ccccc4)NC32)NC1=O (stereo unspecified)
- Potency [1]: inactive
- Potency [2]: inactive

SMILES: O=C(Nc1ccn(Cc2c(F)cccc2C(F)(F)F)n1)c1c(F)cccc1F
- Potency [1]: inactive
- Potency [2]: inactive

SMILES: O=[N+]([O-])c1cc(Cl)ccc1S(=O)(=O)N1CCN(Cc2ccccc2)CC1
- Potency [1]: inactive
- Potency [2]: inactive

SMILES: O=C(O[C@H]1[C@H](Oc2ccc(O)cc2CO)O[C@H](CO)[C@@H](O)[C@@H]1O)c1ccccc1
- Potency [1]: inactive
- Potency [2]: inactive

SMILES: CC1=C[C@H](O)[C@H]2C(C)(C)CCC[C@]2(C)[C@@]1(O)CO
- Potency [1]: inactive
- Potency [2]: inactive

SMILES: CC(=O)NC(Cc1ccccc1)C(=O)NC(C(=O)O)C(C)C (stereo not drawn) (Ac-Phe-Val-OH; configuration not given here)
- Potency [1]: inactive
- Potency [2]: inactive

SMILES: CCc1nn(CCO)c(CC)c1Oc1cc(C#N)cc(C#N)c1
- Potency [1]: inactive
- Potency [2]: inactive

SMILES: COc1cc2c(cc1OC)N1C(=O)C[C@@]34C=CC[N@+]5([O-])CC[C@H]2[C@H](CC3)[C@@]145
- Potency [1]: inactive
- Potency [2]: inactive

SMILES: C=C1C2(C)CC3C4(C)C=CC(=O)OC(C)(C)C4CCC3(C)C1(C(=O)OC)C(=O)C(C)(O)C2=O (stereo unspecified)
- Potency [1]: inactive
- Potency [2]: inactive

SMILES: NC[C@@H]1O[C@@H](O[C@@H]2[C@@H](O[C@@H]3O[C@H](CO)[C@@H](O)[C@H]3O)[C@H](O)[C@@H](N)C[C@H]2N)[C@@H](N)[C@H](O)[C@H]1O
- activity change, negative = inhibition [1]: 6.33% [at 19.1 µM]
- Potency [2]: inactive

SMILES: CC(C)=CCC[C@](C)(O[C@@H]1O[C@H](CO[C@@H]2OC[C@H](O)[C@H](O)[C@H]2O)[C@@H](O)[C@H](O)[C@H]1O)[C@H]1CC[C@]2(C)[C@@H]1[C@H](O)C[C@@H]1[C@@]3(C)CC[C@H](O[C@@H]4O[C@H](CO)[C@@H](O)[C@H](O)[C@H]4O[C@@H]4O[C@H](CO)[C@@H](O)[C@H](O)[C@H]4O)C(C)(C)[C@@H]3CC[C@]12C
- Potency [1]: inactive
- Potency [2]: inactive

SMILES: O=C(O)c1cc(O[C@@H]2O[C@H](CO)[C@@H](O)[C@H](O)[C@H]2O)ccc1O
- Potency [1]: inactive
- Potency [2]: inactive

SMILES: CC1(C)CC=C(C#Cc2ccccc2)c2cc(/C=C/c3ccc(C(=O)O)cc3)ccc21
- Potency [1]: 6.31 µM (active)
- Potency [2]: 15.8 µM (active)

SMILES: C[C@]1(O)CC[C@@H]2C(C(=O)O)=CO[C@@H](O[C@@H]3O[C@H](CO)[C@@H](O)[C@H](O)[C@H]3O)[C@@H]21
- Potency [1]: inactive
- Potency [2]: inactive

SMILES: C=C(C)C1CCC2(C(=O)OC3OC(COC4OC(CO)C(O)C(O)C4O)C(OC4OC(C)C(O)C(O)C4O)C(O)C3O)CCC3(C(=O)O)C(CCC4C5(C)CCC(=O)C(C)(C)C5CCC43C)C12 (stereo unspecified)
- Potency [1]: inactive
- Potency [2]: inactive

SMILES: CC(=O)O[C@@H](C[C@@H]1C=C(C)C(=O)O1)[C@H](C)[C@H]1CCC2[C@@]3(C)CC[C@H](O[C@@H]4O[C@H](CO)[C@@H](O)[C@H](O)[C@H]4O[C@@H]4O[C@@H](C)[C@H](O)[C@@H](O)[C@H]4O)C(C)(C)C3CC[C@@]2(C)[C@@]12COC(=O)C2 (stereo partly specified)
- Potency [1]: inactive
- Potency [2]: inactive

SMILES: COc1cn(-c2ccc(-n3cccn3)cc2F)nc(-c2ccnn2-c2ccccc2)c1=O
- Potency [1]: inactive
- Potency [2]: inactive

SMILES: C=C1[C@H](OC(C)=O)[C@H]2[C@@H](OC(=O)c3ccccc3)[C@@H](C)C[C@]2(O)[C@@H](OC(C)=O)[C@H](C)/C=C/C(C)(C)C(=O)[C@H](OC(C)=O)[C@H]1OC(C)=O
- Potency [1]: inactive
- Potency [2]: inactive

SMILES: Cc1occc(=O)c1O[C@@H]1O[C@H](COC(=O)CC(C)(O)CC(=O)O)[C@@H](O)[C@H](O)[C@H]1O (stereo partly specified)
- Potency [1]: inactive
- Potency [2]: inactive

SMILES: CC(C)(O)[C@@H]1CC[C@]2(CO)[C@@H](O)CC[C@](C)(O)[C@H]2[C@@H]1O[C@@H]1O[C@H](CO)[C@@H](O)[C@H](O)[C@H]1O
- Potency [1]: inactive
- Potency [2]: inactive

SMILES: O=C(NC1Cc2ccccc2N(C[C@@H](O)CO)C1=O)c1cc2cc(Cl)sc2[nH]1 (stereo partly specified)
- Potency [1]: inactive
- Potency [2]: inactive

SMILES: CN1CCN(C2=Nc3ccccc3Nc3ccc(O)cc32)CC1
- Potency [1]: inactive
- Potency [2]: inactive

SMILES: Cc1occc(=O)c1O[C@@H]1O[C@H](CO)[C@@H](O)[C@H](O)[C@H]1O
- Potency [1]: inactive
- Potency [2]: inactive

SMILES: CC1=C2CC3C(CCC3(C)O)C(C)(O)CC2OC1=O (stereo unspecified)
- Potency [3]: 44.1 µM (active)

SMILES: CC(CNS(=O)(=O)C(C)C)c1ccc(-c2ccc(C#N)cc2)cc1 (stereo unspecified)
- Potency [2]: inactive

SMILES: O=C(/C=C/N1C[C@@H]2C[C@@H]1CN2c1ccccn1)c1ccccc1O
- Potency [2]: inactive

SMILES: C/C1=C\CC[C@]2(C)O[C@H]2C(=O)c2c(C)coc2C1
- Potency [2]: inactive

SMILES: C=C(C(=O)O)[C@@H]1CC[C@H](C)[C@@H]2CC(=O)C(C)=C2C1
- Potency [2]: inactive

SMILES: C/C=C/C=C/C(O)=C1/C(=O)[C@]2(C)C(=O)[C@@](C)(O)[C@H]1[C@H]([C@@]1(C)OC(=O)C(C)=C1O)[C@H]2C(=O)CC/C=C/C
- Potency [2]: inactive

SMILES: COC(=O)CC[C@H](NC(=O)[C@H](CC(C)C)NC(=O)OCc1ccccc1)C(=O)N[C@@H](Cc1cnc[nH]1)C(=O)N[C@@H](CC(=O)OC)C(=O)CF (Cbz-LE(OMe)HD(OMe)-CH2F)
- Potency [2]: inactive

SMILES: O=C(OCC1=C[C@@H](O)[C@@H]2C=CO[C@@H](O[C@@H]3O[C@H](CO)[C@@H](O)[C@H](O)[C@H]3O)[C@H]12)c1ccc(O)cc1
- Potency [2]: inactive

SMILES: COc1cc(C(O)C2COC(c3ccc(OC4OC(CO)C(O)C(O)C4O)c(OC)c3)C2CO)ccc1O (stereo unspecified)
- Potency [2]: inactive

SMILES: CC1(C)CC(NC(=O)C(=O)Nc2ccc(Cl)cc2)CC(C)(C)N1
- Potency [2]: inactive

SMILES: COC(=O)C1=CO[C@@H](O[C@@H]2O[C@H](CO)[C@@H](O)[C@H](O)[C@H]2O)/C(=C\CO)[C@@H]1CC(=O)OCCc1ccc(O)cc1
- Potency [2]: inactive

SMILES: COc1cc(O)c2c(c1Cl)CC(C)OC2=O (stereo unspecified)
- Potency [2]: inactive

SMILES: CC1=C2CC(O)(C(C)(C)O)C(O[C@@H]3O[C@H](CO)[C@@H](O)[C@H](O)[C@H]3O)CC(C)C2CC1=O (stereo partly specified)
- Potency [2]: inactive

SMILES: CC1CC2(O)OC(=O)C3=C2C(CCC3)[C@@]12C[C@@H](c1ccoc1)OC2=O (stereo partly specified)
- Potency [2]: inactive

SMILES: Cc1c(-c2ccc3c(c2)OCO3)oc2ccc(C(O)C(C)O)cc12 (stereo unspecified)
- Potency [2]: inactive

SMILES: OC[C@H]1O[C@@H](OCCc2ccccc2)[C@H](O)[C@@H](O)[C@@H]1O
- Potency [2]: inactive

SMILES: CC[C@@H]1[C@H]2CCCCN3C(=O)C[C@H]([C@@H]4[C@H]1OC(=O)[C@H]4C)[C@@H]23
- Potency [2]: inactive

SMILES: COC(=O)[C@H](c1ccccc1Cl)N1CCC2SC(=O)C=C2C1 (stereo partly specified)
- Potency [2]: inactive

SMILES: C=C(C(=O)O)C1CC(OC(=O)CC(C)CC)C2(C)CCCC(=C)C2C1 (stereo unspecified)
- Potency [2]: inactive

SMILES: COc1cc(/C=C/C(=O)OC[C@H]2O[C@@H](OC3CC(C)=C(C(=O)O)C(C)(C)C3)[C@H](O)[C@@H](O)[C@@H]2O)cc(OC)c1O (stereo partly specified)
- Potency [2]: inactive

SMILES: CC[C@H](NC(=O)c1c(O)c(-c2ccccc2)nc2ccccc12)c1ccccc1
- Potency [2]: inactive

SMILES: C=C(C)C1Cc2c(ccc3c2OCC(c2ccc(O)cc2O)C3)O1 (stereo unspecified)
- Potency [2]: inactive

SMILES: C/C=C/C=C/C(=O)OC1CC/C=C/C(O)C(O)C(CCC)OC1=O (stereo unspecified)
- Potency [2]: inactive

SMILES: C=CCc1cc(OC)c(OC(C)C(O)c2ccc(O)c(OC)c2)c(OC)c1 (stereo unspecified)
- Potency [2]: inactive

SMILES: O=C(N[C@@H]1CC[C@@H](c2cccc(F)c2F)CN(CC(F)(F)F)C1=O)N1CCC(n2c(=O)[nH]c3ncccc32)CC1
- Potency [2]: inactive

SMILES: CC[C@@H](Nc1c(Nc2cccc(C(=O)N(C)C)c2O)c(=O)c1=O)c1ccc(C)o1
- Potency [2]: inactive

SMILES: O=C1C[C@@]2(C(=O)N1)C(=O)N(Cc1ccc(Br)cc1F)C(=O)c1cccn12
- Potency [2]: inactive

SMILES: CC1=C2C(=O)C=C(CO)C2C2OC(=O)C(CS(=O)(=O)O)C2C(OC(=O)Cc2ccc(O)cc2)C1 (stereo unspecified)
- Potency [2]: inactive

SMILES: CC(C)(O)C1CC=C(C(=O)OC[C@H]2O[C@@H](Oc3cc(C(=O)O)cc(O)c3O)[C@H](O)[C@@H](O)[C@@H]2O)CC1 (stereo partly specified)
- Potency [2]: inactive

SMILES: CNc1nc(C)nc(N[C@H]2CCC[C@@H](C(=O)NCc3ccc(C#N)cc3C(F)(F)F)C2)n1
- Potency [2]: inactive

SMILES: COc1cc2nc(=NC(=O)c3cccnc3)n3c(c2cc1OC)NCC3
- Potency [2]: inactive

SMILES: CC(=O)OCC1=CCC2C(C)(C)CCCC2(C)C12CCC(C)(CC(=O)O)O2 (stereo unspecified)
- Potency [2]: inactive

SMILES: COCC1OC(OC(C)(C)C2CCC3(C)C=C(C4CCC5C4(C)CC(O)C4OC(C(C)(C)O)CCC45C)CCC3O2)C(NC(C)=O)C(O)C1O (stereo unspecified)
- Potency [2]: inactive

SMILES: O=C(O)C[C@H]1CCC(=O)[C@@H]1C/C=C\CCO
- Potency [2]: inactive

SMILES: COc1ccc(C(=O)OC2C3C=COC(OC4OC(CO)C(O)C(O)C4O)C3C3(CO)OC23)cc1OC (stereo unspecified)
- Potency [2]: inactive

SMILES: CC(CC(C)O[C@@H]1O[C@H](CO)[C@@H](O)[C@H](O)[C@H]1O)OC(=O)/C=C/c1ccc(O)cc1 (stereo partly specified)
- Potency [2]: 12.6 µM (active)

SMILES: CCOC(=O)c1ccc(NC2CCCCC2)c(N)c1
- Potency [2]: inactive

SMILES: C[C@@H]1O[C@@H](OC2C(O[C@H]3[C@H](O[C@H]4CC[C@@]5(C)C(CC[C@]6(C)C5CC=C5C7CC(C)(C)CC(O)[C@]7(C)CC[C@]56C)C4(C)C)O[C@H](C(=O)O)[C@@H](O)[C@@H]3O)OC(CO)C(O)C2O)[C@H](O)[C@H](O)[C@H]1O (stereo partly specified)
- Potency [2]: inactive

SMILES: CC1=CC(=O)C(=C(C)C)CC2C(C)(O)CCC12O (stereo unspecified)
- Potency [2]: inactive

SMILES: COc1ccc(OC2OC(CO[C@@H]3O[C@@H](C)[C@H](O)[C@@H](O)[C@H]3O)C(O)C(O)C2O)cc1OC (stereo partly specified)
- Potency [2]: inactive
